Structures can show the parent of a compound that is named as a salt. Where two headings read alike, the source gives them in different places. Screen size: about 3,300 compounds; about 95 (3%) showed an effect of 50% or more. For the sample, strong results were picked, then their nearest neighbours and some compounds at random.
System: HCoV-229E
Design: species or system Huh-7; HTS, protection from HCoV-229E induced cell death, luminescent cell viability (CellCounting-Lite 2.0), inhibition rate
Conditions: 24 h post infection, 1 h compound pre-incubation, 10 µM, inhibitor

Compound	229E Inhibition rate [%]	229E Inhibition rate (229E Inhibition rate, 24 h) [%]
CCC(C)(O)C(=O)O (stereo not shown) [2-Hydroxy-2-methylbutanoic acid]	0	
C[C@@H]1O[C@@H](OC[C@H]2O[C@@H](Oc3c(-c4ccc(OCCO)c(OCCO)c4)oc4cc(OCCO)cc(O)c4c3=O)[C@H](O)[C@@H](O)[C@@H]2O)[C@H](O)[C@H](O)[C@H]1O [Troxerutin]	50.2	
C[C@@H]1O[C@@H](OC[C@H]2O[C@@H](Oc3c(-c4ccc(O)cc4)oc4cc(O[C@@H]5O[C@@H](C)[C@H](O)[C@@H](O)[C@H]5O)cc(O)c4c3=O)[C@H](O)[C@@H](O)[C@H]2O)[C@H](O)[C@H](O)[C@H]1O [Robinin]	8.6	
COc1cc(O)c2c(=O)c(O[C@@H]3O[C@H](CO[C@@H]4O[C@@H](C)[C@H](O)[C@@H](O)[C@H]4O)[C@@H](O)[C@H](O)[C@H]3O)c(-c3ccc(OC)c(O)c3)oc2c1 [Ombuoside]	41.9	
O=C1CCNC(=O)N1 [Dihydrouracil]	0	
COc1c(O)cc2oc3cc4c(c(O)c3c(=O)c2c1CC=C(C)C)CCC(C)(C)O4 [3-Isomangostin]	11.6	
N[C@H](CS)C(=O)O [D-Cysteine]	6.6	
O=C[C@H](O)[C@@H](O)[C@@H](O)[C@H](O)C(=O)O [D-Galacturonic acid (hydrate)]	6.7	
O=C[C@H](O)[C@@H](O)[C@H](O)[C@H](O)C(=O)O [D-Glucuronic acid]	57.5	
O=C(O)[C@@H](O)[C@H](O)[C@H](O)[C@@H](O)C(=O)O [Mucic acid]	0	
CC(C)=CCc1c(O)cc2c(c1O)C(=O)C[C@@H](c1ccc(O)cc1)O2 [(2S)-6-Prenylnaringenin]	22.5	
CC[C@]12C=CCN3CC[C@]4(C(=C(C(=O)OC)C1)Nc1ccccc14)[C@@H]32 [Tabersonine]	0	
O=C(O)CCC(=O)OC[C@@H](NC(=O)C(Cl)Cl)[C@H](O)c1ccc([N+](=O)[O-])cc1 [Chloramphenicol succinate (sodium)]	54	
COC(=O)[C@]1(O)C[C@@H](O)[C@@H](O)[C@H](OC(=O)/C=C/c2ccc(O)c(O)c2)C1 [3-O-Caffeoylquinic acid methyl ester]	24.2	
COc1cc(CCC(=O)O)ccc1O [Dihydroferulic acid]	28.8	
COc1cc(CCC(=O)O)cc(OC)c1OC [3-(3,4,5-Trimethoxyphenyl)propanoic acid]	55.1	
COc1cc(C(=O)O)cc(OC)c1OC [3,4,5-Trimethoxybenzoic acid]	11.2	
C[C@H](CCC(=O)O)[C@H]1CC[C@H]2[C@@H]3[C@H](O)C[C@@H]4CC(=O)CC[C@]4(C)[C@H]3C[C@H](O)[C@]12C [3-Oxocholic acid]	4.2	
CC[C@H](CC[C@@H](C)[C@H]1CC[C@H]2[C@@H]3CC[C@H]4C[C@@H](O)CC[C@]4(C)[C@H]3CC[C@]12C)C(C)C [Stigmastanol]	12.4	
O=c1cc(-c2ccc(O)c(O)c2)oc2c([C@@H]3O[C@H](CO)[C@@H](O)[C@H](O)[C@H]3O)c(O)cc(O)c12 [Orientin]	55	
COc1cc2oc(-c3ccc(O)cc3)cc(=O)c2c(O)c1[C@@H]1O[C@H](CO)[C@@H](O)[C@H](O)[C@H]1O[C@@H]1O[C@H](CO)[C@@H](O)[C@H](O)[C@H]1O [Spinosin]	16.9	
O=c1cc(-c2ccc(O)c(O)c2)oc2c([C@@H]3O[C@H](CO)[C@@H](O)[C@H](O)[C@H]3O[C@H]3O[C@@H](CO)[C@@H](O)[C@@H](O)[C@@H]3O)c(O)cc(O)c12 [2"-O-beta-L-galactopyranosylorientin]	6.8	

Compound	229E Inhibition rate [%]	229E Inhibition rate (229E Inhibition rate, 24 h) [%]
O=c1cc(-c2ccc(O)cc2)oc2cc(O)c([C@@H]3O[C@H](CO)[C@@H](O)[C@H](O)[C@H]3O)c(O)c12 [Isovitexin]	21	
O=c1cc(-c2ccc(O)cc2)oc2c([C@@H]3O[C@H](CO)[C@@H](O[C@@H]4O[C@H](CO)[C@@H](O)[C@H](O)[C@H]4O)[C@H](O)[C@H]3O)c(O)cc(O)c12 [4”-O-Glucosylvitexin]	19	
O=c1cc(-c2ccc(O)cc2)oc2cc(O)c([C@@H]3O[C@H](CO)[C@@H](O)[C@H](O)[C@H]3O[C@@H]3OC[C@H](O)[C@H](O)[C@H]3O)c(O)c12 [Isovitexin 2''-O-arabinoside]	22.1	
O=c1cc(-c2ccc(O)c(O)c2)oc2cc(O)c([C@@H]3O[C@H](CO)[C@@H](O)[C@H](O)[C@H]3O)c(O)c12 [Isoorientin]	51.3	
O=c1cc(-c2ccc(O)c(O)c2)oc2cc(O[C@@H]3O[C@H](CO)[C@@H](O)[C@H](O)[C@H]3O)c(O)c(O)c12 [6-Hydroxyluteolin 7-glucoside]	5.1	
O=c1cc(-c2ccc(O)cc2)oc2cc(O)c([C@@H]3O[C@H](CO)[C@@H](O)[C@H](O)[C@H]3O[C@@H]3O[C@H](CO)[C@@H](O)[C@H](O)[C@H]3O)c(O)c12 [Meloside A]	56.2	
O=C(O)[C@H](O)[C@@H](O)C(=O)O [L-Tartaric acid]		17.2
CCOC(=O)CC(C)O (stereo not shown) [Ethyl 3-hydroxybutyrate]	11.8	
CN1c2ccccc2C(=O)N2CCc3c([nH]c4ccccc34)C21 (racemic) [(±)-Evodiamine]	18.7	
CCCCC/C=C/C=C/C(=O)NCC(C)C [Pellitorine]	14.2	
O=C(O)c1ccc(C(=O)O)cc1 [Terephthalic acid]	10.1	
O=C(O)c1ccccc1 [Benzoic acid]	11.6	
O=C(O)c1ccncc1 [Isonicotinic acid]	55	
O=C(O)c1c(O)cccc1O [2,6-Dihydroxybenzoic acid]	10.3	
C=C(CO)C(=O)O[C@H]1CC(=C)[C@@H]2C[C@H](O)C(=C)[C@@H]2[C@H]2OC(=O)C(=C)[C@@H]21 [Cynaropicrin]	8.5	
O=C(O)CNC(=O)c1ccccc1 [Hippuric acid]	8.9	
Cc1ccccc1C(=O)O [o-Toluic acid]	0	
Cc1ccccc1C(=O)NCC(=O)O [2-(2-Methylbenzamido)acetic acid]	54.8	
CCOC(=O)/C=C/c1ccc(O)cc1 [p-Coumaric Acid Ethyl Ester]	23	
O=C1Cc2ccccc2N1 [Oxindole]	15.9	
O=C1C=CC[C@@H]2[C@H]3CCCN4CCC[C@@H](CN12)[C@@H]34 [Sophocarpine (monohydrate)]		23.9
COc1ccc(C2COc3cc(O)ccc3C2)c(O)c1OC (stereo not shown) [Isomucronulatol]	9.8	

Compound	229E Inhibition rate [%]	229E Inhibition rate (229E Inhibition rate, 24 h) [%]
COc1ccc(C(=O)O)cc1 [p-Anisic acid]	5.8	
Oc1cc(O)c2c(c1)O[C@H](c1cc(O)c(O)c(O)c1)[C@H](O)C2 [(-)-Epigallocatechin]	10.4	
Oc1cc(O)c2c(c1)O[C@H](c1cc(O)c(O)c(O)c1)[C@@H](O)C2 [(+)-Gallocatechin]	54.1	
Oc1cc(O)c2c(c1)O[C@@H](c1cc(O)c(O)c(O)c1)[C@H](O)C2 [(-)-Gallocatechin]	16.1	
O=C(O)CC(O)(CC(=O)O)C(=O)O [Sodium citrate (dihydrate)]		0
CC(C)C1=Cc2ccc3c(c2C(=O)C1=O)CCCC3(C)C [Miltirone]	4.2	
O=C(O)Cc1cccc(O)c1 [3-Hydroxyphenylacetic acid]	11	
C=C1C[C@@]2(O)O[C@@]3(C[C@H]2C(C)C)[C@@H](C)CC[C@@H]13 [Curcumol]	11.7	
C=C1C[C@]2(O)O[C@@]3(CC2=C(C)C)[C@@H](C)CC[C@@H]13 [Isocurcumenol]	10.7	
CC1=C[C@]2(O)O[C@@]3(CC2=C(C)C)[C@@H](C)CC[C@@H]13 [Curcumenol]	64.3	
O=C1CCCCC1=O [1,2-Cyclohexanedione]	20.8	
C=C(C)C1CC=C(C)C(O)C1 (mixture of isomers) [Carveol]	14.5	
C[C@H]1CC[C@@H]2N(C1)C[C@H]1[C@@H]3C[C@H]4[C@@H](CC(=O)[C@H]5C[C@@H](O[C@@H]6O[C@H](CO)[C@@H](O)[C@H](O)[C@H]6O)CC[C@@]54C)[C@@H]3CC[C@@H]1[C@]2(C)O [Edpetiline]	11.7	
COC(=O)c1ccccc1O[C@@H]1O[C@H](CO[C@@H]2OC[C@@H](O)[C@H](O)[C@H]2O)[C@@H](O)[C@H](O)[C@H]1O [Gaultherin]	45.9	
COc1ccc(C(C)=O)c(O[C@@H]2O[C@H](CO[C@@H]3OC[C@H](O)[C@H](O)[C@H]3O)[C@@H](O)[C@H](O)[C@H]2O)c1 [Apiopaeonoside]	0	
O[C@@H]1[C@@H](O)[C@H](OC/C=C/c2ccccc2)O[C@H](CO[C@@H]2OC[C@H](O)[C@H](O)[C@H]2O)[C@H]1O [Rosavin]	56.6	
O=C1NCN(c2ccccc2)C12CCN(CCCOc1ccc(F)cc1)CC2 [Spiramide]	51.4	
O=C(O)c1cc(O)c2c(c1)C(=O)c1cccc(O)c1C2=O [Rhein]	55.2	
Cc1cc(O)c2c(c1)C(=O)c1cccc(O)c1C2=O [Chrysophanol]	29.5	
O=C1c2cccc(O)c2C(=O)c2c(O)cccc21 [Danthron]	0	

From publication PMC12431657, “Discovery and mechanistic insights of dibenzoylmethane as a broad spectrum inhibitor of coronavirus” (PLOS Pathogens, 2025)
